Source: PubChem BioAssay
NALP1 yeast inh = NALP1 inflammasome inhibitors in reconstituted yeast, colorimetric, S. cerevisiae, triplicate retest | S. cerevisiae NALP1/ASC/caspase-1 growth, X-gal OD620, 72 h | inhibition, % at 10 µM | AID 2071, 2009 | 280,000 compounds, 0.61% hits; in the data active = inhibition mostly above about 24%, no sharp cut-off; inactive = mostly below about 32%
tim10-1 inh = growth inhibitors of tim10-1 mutant yeast, primary screen, luminescence, uHTS; S. cerevisiae tim10-1 ts strain growth, BacTiter-Glo, 24 h; inhibition, % at 20 µM; 330,000 compounds, 2.2% hits;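 active = inhibition of at least 40%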;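 also: mutant grown at 25 °C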
SKKanGAS inh = S. pyogenes SKKanGAS growth inhibitors in kanamycin, primary screen, streptokinase expression inhibitor project, SKKanGAS strain, BacTiter-Glo luminescence | 300,000 compounds, 1.3% hits | AID 1662, 2009 | inhibition, % at 7.5 µM | 6 h;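 active = mean replicate score, as percent of positive control median, at least 50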;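 also: strain carries kanamycin resistance gene driven by streptokinase promoter and grows in 40 µg/ml kanamycin; loss of luminescence reflects streptokinase promoter inhibition or plain growth inhibition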
PfHsp90 yeast 2 = growth inhibition of PfHsp90-expressing yeast, primary screen, antimalarial PfHsp90 inhibitor project, S. cerevisiae, BacTiter-Glo luminescence, single point, set 2 | BacTiter-Glo ATP, 48 h; yeast lacking PDR1 and PDR3 efflux regulators | inhibition, % at 9.4 µM | 310,000 compounds, 0.32% hits;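 active = every replicate shows inhibition above about 80%, whatever the replicate mean, limit read from the data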
tim23-1 inh = growth inhibitors of tim23-1 mutant yeast, primary screen, luminescence, uHTS; S. cerevisiae tim23-1 growth, BacTiter-Glo luminescence, 24 h; inhibition, % at 20 µM; 330,000 compounds, 1.3% hits;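 active = growth inhibition of the mutant yeast at or above 50%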;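 also: temperature-sensitive mutant grown at 25 °C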
TIM10 inh = growth inhibitors of isogenic TIM10 control yeast, primary screen, counter-screen for tim10-1 yeast inhibitor project, luminescence, uHTS | S. cerevisiae TIM10 strain growth, BacTiter-Glo luminescence, 24 h | inhibition, % at 10 µM | 330,000 compounds, 1.4% hits | AID 463195, 2010;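 active = inhibition of 40% or more at the single tested concentration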;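 also: wild-type TIM10 isogenic control strain grown at permissive 25 °C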
tim10-1 confirm = growth inhibitors of tim10-1 mutant yeast, confirmation, single concentration, luminescence, S. cerevisiae; inhibition, % at 20 µM; shares compounds with tim10-1 inh; S. cerevisiae tim10-1 ts strain growth, BacTiter-Glo, 24 h; 7,400 compounds, 56% hits;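 active = inhibition of yeast growth at or above a set limit in either of two repeat tests at 20 µM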;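 also: tim10-1 mutant grown at permissive 25 °C to find synthetic lethal compounds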
A number is an active result; n = inactive; x = no result given. Most compounds without a hit are left out; they make up all but 4.8% or so of the library.

SMILES	NALP1 yeast inh	tim10-1 inh	SKKanGAS inh	PfHsp90 yeast 2	tim23-1 inh	TIM10 inh	tim10-1 confirm
N#Cc1nc(-c2ccco2)oc1N1CCc2ccccc2C1	n	44	n	n	n	n	n
FC(F)(F)c1nc2ccccc2c2nc3ccccc3n12	n	41	n	n	n	n	n
Cc1ccc(S(=O)(=O)Nc2c(C)ccc3nsnc23)cc1	n	42	n	n	n	n	n
Cn1ccnc1C(=O)c1cc(SCC(=O)NC2CC2)nc2ccccc12	n	n	n	n	n	n	x
O=S(=O)(C/C(=C/CO)S(=O)(=O)c1ccccc1)c1ccccc1	n	44.2	n	n	n	n	n
CCc1cccc(NS(=O)(=O)c2ccc(-n3cccn3)cc2)c1	n	50.4	n	n	n	n	n
O=S(=O)(Nc1nc(-c2sccc2Cl)cs1)c1cc(Cl)ccc1Cl	n	43	85	n	n	n	n
CCOc1ccc(NC(=O)CN2C(=O)NC3(CCCCCC3)C2=O)cc1	x	n	x	n	n	n	x
CC(C)(C)NS(=O)(=O)c1ccc(Oc2ncc(C(F)(F)F)cc2Cl)cc1	n	40.7	n	n	n	n	38.2
O=C(/C=C\c1ccccc1[N+](=O)[O-])Nc1ccccc1	n	n	n	n	n	n	x
Cc1ccccc1N=C1NN=C(c2ccccc2F)CS1	n	41.5	n	n	n	n	n
CC(C)(C)n1nnnc1C(c1cccs1)N1CCN(Cc2ccc3c(c2)OCO3)CC1 (stereo not given)	n	n	n	x	n	n	x
Cc1ccccc1C(=O)NN1C(=O)CSC1=S	n	n	n	x	n	n	x
COC(=O)N/N=C/c1ccc(-c2cccc(Cl)c2)o1	n	n	n	n	n	n	x
CN(C)c1nc(OCCNC(=O)COc2ccc(Cl)cc2Cl)nc(N(C)C)n1	n	44	n	x	n	n	n
C[n+]1ccccc1/C=C/c1ccc([N+](=O)[O-])cc1	n	n	n	n	n	n	x
CC(C)C[C@H](N)c1nnc(SCC(=O)Nc2ccc(Br)cc2)o1	n	43	n	n	n	n	n
O=C(CSc1nnc(-c2ccccc2)n1-c1ccccc1)c1cccs1	n	46	n	x	n	n	n
CC(Oc1ccc(Cl)cc1Cl)C(=O)Nc1ccc(S(=O)(=O)Nc2cnc3ccccc3n2)cc1 (stereo not given)	n	42	80	x	n	n	n
O=[N+]([O-])c1ccccc1OCC(O)CNC1CCCC1 (stereo not given)	x	n	n	n	n	n	x
O=[N+]([O-])c1ccc(Cn2cc(-c3cccc(C(F)(F)F)c3)nn2)cc1	n	47	n	n	n	n	32
COC(=O)c1ncn(C2OC(COC(C)=O)C(OC(C)=O)C2OC(C)=O)n1 (stereo not given)	n	n	n	n	n	n	x
O=C(/C=C/c1ccccc1)NC(=S)Nc1ccc(N2CCOCC2)c(Cl)c1	n	n	n	n	n	n	x
Clc1ccccc1-c1nn2c(-c3ccncc3)nnc2s1	n	43	n	x	n	n	43
CCOc1ccc(N2CC(C(=O)N3CCCc4ccccc43)CC2=O)cc1 (stereo not given)	n	41.4	n	n	n	n	n
SMILES	NALP1 yeast inh	tim10-1 inh	SKKanGAS inh	PfHsp90 yeast 2	tim23-1 inh	TIM10 inh	tim10-1 confirm
CN(NS(=O)(=O)c1ccc(Cl)cc1)c1ncc(C(F)(F)F)cc1Cl	n	42.5	n	n	n	n	n
COc1ccc(OC)c2c1C(=O)c1ccccc1C2=O	n	n	n	x	n	n	x
CCOC(=O)c1sc(=S)n(-c2ccccc2)c1NC(C)=O	x	n	n	n	n	n	x
O=C1OCCN1C(=O)[C@H]1[C@H](c2ccccc2)C(c2ccccc2)=NN1c1ccc(Br)cc1	x	n	x	n	n	n	x
N#Cc1nc(-c2ccco2)oc1N1CCCC1	n	n	n	n	n	n	x
COc1ccccc1Nc1cc(C)nc(Nc2ccccc2OC)n1	x	40	x	n	n	n	n
CN(c1ccccc1)C1CCCCC1NS(=O)(=O)c1ccc(Cl)cc1 (stereo not given)	n	50.5	n	n	n	n	36.0
O=C(c1ccco1)N1CCN=C1SCc1ccccc1F	n	44	n	n	n	n	n
C=C(C)COc1ccc(-c2[nH]ncc2-c2ccccc2)c(O)c1	n	n	n	n	n	n	x
CCOc1cc2[nH]c(=O)n(CCCCCC(=O)NC3CCCC3)c(=O)c2cc1OCC	n	n	n	n	n	n	x
Cc1cc(C)n(-c2ccc(C(=O)OCn3nnc4ccccc4c3=O)cc2)n1	n	49	n	n	n	n	42
NNC(=O)c1ccc(COc2ccc3ccccc3c2)o1	n	42	n	n	n	n	n
COc1ccccc1-c1cc2ccccc2[nH]1	n	51	n	n	n	n	33
COc1cccc(Nc2nnc(SCC3CCCCO3)s2)c1 (stereo not given)	n	n	n	n	n	n	x
Cc1nc2cc(C(=O)N3c4ccccc4CC3C)ccc2s1 (stereo not given)	n	43	n	n	n	n	n
CC(/C=N/Nc1ncc(C)c(=O)[nH]1)=C\c1ccccc1	n	41	n	n	n	n	n
Cc1ccc(NC(=O)c2sc(N)nc2-c2ccccc2)cc1C	n	49	n	n	n	n	37
Cc1ccc(-n2c(-c3ccccc3)c[n+]3c2CCC3)cc1	n	n	n	n	n	n	x
CCCCCCC(C)n1cc(C(C)=O)c(=O)[nH]c1=O (stereo not given)	n	n	n	n	n	n	x
CCN(CC)C(=O)c1cnn(-c2ccccc2)c1NC(=O)c1ccccc1F	n	n	n	n	n	n	x
CCOC(=O)Nc1ccc(C(=O)NCC2CCCO2)cc1 (stereo not given)	n	43	n	n	n	n	n
COc1ccccc1NC1CCCCC1NS(=O)(=O)c1ccccc1 (stereo not given)	n	43.5	n	n	n	n	n
Cc1cc(NS(=O)(=O)c2ccccc2)c([N+](=O)[O-])cc1C	n	41.3	n	n	n	n	n
COc1ccc(C(NC(C)=O)c2cc(Cl)c3cccnc3c2O)cc1OC (stereo not given)	n	40.2	54.8	n	n	n	n
CCOC(=O)NC(NC(=O)OCC)C(=O)c1ccccc1	n	n	n	n	n	n	x
Cc1ccccc1C(=O)NC(=S)Nc1ccccc1N1CCCC1	n	50.6	n	n	n	n	37.2
CN1CC(c2ccccc2Cl)C2(COc3ccccc3C2=O)C12C(=O)Nc1ccccc12 (stereo not given)	n	n	n	n	n	n	x
